ALOX15B inhib = blocks human 15-lipoxygenase 2 activity; Potency, µM (doses to about 57.1 µM), without a hit: at the highest dose activity change, negative = inhibition, most hits filed as inhibitors; O15296; purified 15hLO-2, xylenol orange hydroperoxide absorbance; 0.56% of 110,000 active; also: potency is read from the fitted curve at half-maximal effect; nearly all actives have a fitted effect of over 60% in size
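Purified human 15hLO-2 (50 nM final) preincubated with compounds 15 min at room temperature in 25 mM Hepes pH 7.5, 0.01% Triton X-100, then 45 uM arachidonic acid added for 90 min; hydroperoxide detected via ferrous/xylenol orange, 573/405 nm absorbance ratio.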
IMPase cell inh = IMPase inhibition in cells; P97697; CHO-M1 cells, IP1 accumulation, HTRF TR-FRET ratio; inhibition (IP1 accumulation), % at 46.1 µM; 120,000 tested, under 10 active; AID 901; active = well fitted curve in the direction sought with a large enough effect in the signal ratio, not every such curve was filed as active; inconclusive = small, poorly fitted or top-dose-only effect, or a change in a side signal; inactive = no such curve, though single readings can be large or run the other way; the % refers to the signal ratio;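 also: cells stimulated with carbachol in lithium chloride buffer; plate controls were DMSO basal wells for no effect and reference inhibitor wells for full effect; higher means more IMPase inhibition seen as more IP1 and lower FRET ratio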
Target sequence (P97697 whole entry, looked up): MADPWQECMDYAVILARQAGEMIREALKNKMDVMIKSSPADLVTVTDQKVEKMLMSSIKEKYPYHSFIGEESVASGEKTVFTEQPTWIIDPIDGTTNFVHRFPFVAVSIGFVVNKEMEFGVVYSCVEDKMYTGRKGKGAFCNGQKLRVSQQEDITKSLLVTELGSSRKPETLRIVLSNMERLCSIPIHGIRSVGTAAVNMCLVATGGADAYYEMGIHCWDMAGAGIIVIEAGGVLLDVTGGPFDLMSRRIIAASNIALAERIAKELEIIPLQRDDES
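Elevated IP1 in lysates lowers TR-FRET signal (665/620 ratio and 620 channel reported). Cells were CHO-M1, given carbachol (50 uM as added) plus 50mM LiCl, pH 7.4, 30 min, 37C; compounds titrated up to 46 uM; AC50 by Hill equation.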
ALOX12 inhib = blocks human 12-lipoxygenase activity; P18054; purified 12-hLO, xylenol orange hydroperoxide absorbance; Potency, µM (doses to about 57.1 µM), for the others: at the top dose activity change, negative = inhibition, usual class: inhibitors; 0.12% of 150,000 active; also: potency is read from the fitted curve at half-maximal effect; nearly all actives have a fitted effect of over 55% in size
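Purified human 12hLO (150 nM), preincubated 15 min with compound, then 40 uM arachidonic acid for 30 min, room temperature, Hepes pH 7.0 with 0.01% Triton X-100. Hydroperoxide detected by ferrous iron/xylenol orange; 573/405 nm absorbance ratio gives reaction progress.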
PNC inhibitor = perinucleolar compartment assembly inhibition | PC3M PTB-GFP, PNC prevalence imaging, 16 h; active compounds read low | activity change (PNC), negative = inhibition, % at 10 µM | 3.1% of 140,000 active | AID 2417;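 active = readout at or below -70, meaning at least 70% loss of cells showing the perinucleolar compartment, a nuclear body marking cancer cells; inconclusive = readout between -30 and a set limit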;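 also: plate controls were DMSO wells for no effect and camptothecin positive control wells for full effect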
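PC3M cells stably expressing PTB-GFP, 750–1000 cells/well, treated 16 h at 37 °C with compound (23 nl of library stock), in duplicate. After paraformaldehyde fixation and Hoechst stain, imaged at 20x; PNC prevalence scored by image analysis.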
IMPase Li cell = membrane-permeable IMPase blocker, potentiated with lithium; 0.35% of 210,000 active; AID 1457; CHO-M1 cells, IP1 TR-FRET (IP-One), carbachol + lithium; Potency, µM (series often up to 59.4 µM), inactives show at the top dose activity, negative = IMPase inhibition, hits mostly inhibitors;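 also: IP1 builds up when IMPase is blocked and the TR-FRET signal falls; potency is read from the fitted curve at half-maximal effect; plate controls were basal vehicle for no effect and high inhibitor control for full effect; nearly all actives have a fitted effect of over 50% in size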
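CHO cells stably expressing M1 receptor (2000/well, cultured 16–30 h) treated 30 min at 37C with compound plus low lithium. Cytosolic IP1 by TR-FRET (665/620 ratio and 620 channel) after 10 min lysis; AC50 by Hill fit.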
HPGD inh = blocks human HPGD enzyme activity. purified HPGD, NADH fluorescence kinetic, PGE2 substrate. P15428. Potency, µM, for the others: at the highest dose activity change, negative = inhibition, actives largely listed as inhibitors. 4.3% of 150,000 active; active = well fitted inhibition curve with a large enough effect, not every such curve was filed as active; inconclusive = small, poorly fitted or top-dose-only effect, or another doubt; inactive = no such curve, though single readings can be large or run the other way; also: potency is read from the fitted curve at half-maximal effect
Target sequence (P15428 whole entry, looked up): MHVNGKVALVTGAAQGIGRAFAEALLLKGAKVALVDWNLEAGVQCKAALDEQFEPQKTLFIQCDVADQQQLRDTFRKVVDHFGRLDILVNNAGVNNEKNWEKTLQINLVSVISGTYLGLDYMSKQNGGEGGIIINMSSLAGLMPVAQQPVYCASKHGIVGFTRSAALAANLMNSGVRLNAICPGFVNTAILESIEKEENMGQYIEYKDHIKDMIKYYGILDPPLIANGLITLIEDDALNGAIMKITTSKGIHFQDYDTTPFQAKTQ
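NADH formation kinetics: reaction with 30 uM PGE2 and 1 mM NAD+ (final), 20 nM enzyme, Tris-HCl pH 8 with Tween 20, after 15 min compound preincubation at room temperature. Fluorescence change, last versus first of five reads.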
Active calls of the source: *; ? = inconclusive; . = not tested or not shown; ! = not active in a repeat; [ ] = dose if it differs, or a comment. An excerpt weighted towards active compounds, which were near 5.4% of everything screened. Unless noted, calls follow the shape of the dose curve; as a rule, active = well fitted curve in the direction sought with a large enough effect; inconclusive = small, poorly fitted or top-dose-only effect, or another doubt; inactive = no such curve, though single readings can be large; an effect the other way counts as inactive or inconclusive. Unless noted, % is scaled to controls: 0 for no effect and ±100 for the full control effect.

SMILES | ALOX15B inhib | IMPase cell inh | ALOX12 inhib | PNC inhibitor | IMPase Li cell | HPGD inh
CCOc1ccc2sc(NS(=O)(=O)c3ccc(OC)c(OC)c3)nc2c1 | -4% | 9 | -5% | 36 | 1%[38.3 µM] | 16µM*
N#Cc1cc(-c2cccc(Cl)c2)c[nH]c1=O | 7%[11.4 µM] | 4[1.84 µM] | 5% | -92* | 2%[38.3 µM] | -19%
Cc1ccc(CN2CCN(Cc3ccc(C)o3)[C@@H](C)C2)o1 | 4%[11.4 µM] | . | -1%[11.4 µM] | . | 14% | -6%
Cc1ccc(-c2cc(C(=O)N/N=C/c3c(C)nn(-c4ccccc4)c3C)[nH]n2)cc1 | -6%[11.4 µM] | 5[1.84 µM] | 9% | -92* | 29%[38.3 µM] | ?
Cc1c(C(=O)NCCSc2ccc(Cl)cc2)cccc1[N+](=O)[O-] | . | . | -5% | 5 | 18% | -14%
Cc1ccc(NC(=O)CN2C(=O)S/C(=C\c3ccc(-c4cccc(C(=O)O)c4C)o3)C2=O)cc1 | ? | -3 | -6% | -5 | 17%[38.3 µM] | 10µM*
C[C@H]1Cc2c(COc3ccccc3)nc3c(c2CO1)CN(S(=O)(=O)c1ccc(Cl)c2nonc12)CC3 | . | . | -6%[11.4 µM] | . | 5% | -4%
COc1cc(NC(=O)c2cccc(Cl)c2Cl)ccc1NC(=O)c1cc2ccccc2o1 | . | 20 | . | . | . | .
COc1cc(/C=N/NC(=O)c2ccc(CSc3nc4ccccc4[nH]3)cc2)cc(OC)c1OC | . | . | 0% | -85* | 4% | ?
COc1cc(NC(=S)N2CCN(c3ccccn3)CC2)c(OC)cc1Cl | . | . | -1% | 5 | 0% | 28µM*
CCN(CC)S(=O)(=O)c1ccc(OC)c(NC(=O)COc2ccc3c(C)cc(=O)oc3c2)c1 | . | ? | 3% | -30 | 6.3µM* | ?
Cc1ccc(S(=O)(=O)N2CCC(C(=O)OC(C)C(=O)NCc3ccc4c(c3)OCO4)CC2)cc1 (centres undefined) | 3% | -4 | -4% | -25 | -9%[38.3 µM] | 18µM*
C[C@@](Cc1ccc(O)c(O)c1)(NN)C(=O)O | 59%[0.0915 µM] | 3 | -6% | -28 | -4% | 22µM*!
O=C1N=C(N2CCOCC2)S/C1=C/c1ccc(-c2ccc(F)cc2)o1 | . | . | . | . | 11% | .
Cc1sc2ncnc(N3CCC(C)CC3)c2c1C | . | 16 | -1% | -13 | -5% | 22µM*
O[C@@H](c1cc([C@@]23C[C@H]4CC[C@@H]2C[C@H](C4)C3)nc2c(Cl)cc(Cl)cc12)C1CCCCN1 (some centres undefined) | . | . | . | . | -9% | -5%
Cn1c(NCCCCO)nc2c1c(=O)n(Cc1ccc(Cl)cc1)c(=O)n2C | . | 0 | . | . | . | .
COC(=O)c1ccc(CC(=O)c2ccc(O)cc2O)o1 | ? | ? | -25% | 6 | -27%[38.3 µM] | 32µM*
COc1cc2nc(=S)n3[nH]c(CCn4nc(C)cc4C)nc3c2cc1OC | -13% | ? | -19% | -27 | 10µM* | ?
CCCCNC(=O)/C=C1\Sc2ccccc2NC1=O | . | . | -3% | 35 | 1% | 18µM*
CCOC(=O)NCc1ccc(Cl)c(Cl)c1 | -1% | 1 | -1% | ? | 17%[38.3 µM] | 2%
CN1CC[C@H](CN2c3ccccc3Sc3ccccc32)C1 | -1%[11.4 µM] | . | 4%[11.4 µM] | . | 39% | -6%
C[C@@H](C(=O)N[C@@H](CO)Cc1ccccc1)[C@H]1C[C@]1(C)[C@H](NC(=O)OCc1ccccc1)c1ccccc1 | 0% | . | 0% | . | 1% | -7%
O=C(NCCO)c1ccc(CSc2nc3ccccc3[nH]2)cc1 | . | . | -2% | -26 | -5% | 25µM*
CCn1c(COc2ccc(C)cc2)nnc1SCC(=O)NNC(=O)c1ccc(OC)cc1 | . | . | -1% | -83* | -1% | 1%
SMILES | ALOX15B inhib | IMPase cell inh | ALOX12 inhib | PNC inhibitor | IMPase Li cell | HPGD inh
Cc1ccccc1NC(=O)c1sc2nc(-c3ccncc3)ccc2c1N | . | -13 | . | . | . | .
COc1ccccc1OCCn1cc(/C=C(\C#N)C(=O)NCc2ccco2)c2ccccc21 | . | . | -1% | -2 | 6% | -6%
Cc1ccc(C(=O)NC(=S)Nc2cccc(NC(=O)c3ccccc3)c2)cc1[N+](=O)[O-] | . | . | ? | -93* | 0% | -14%
COc1ccccc1OCc1nnc(SCC(=O)c2cc(Cl)ccc2OC)o1 | 2% | -2 | -6% | ? | -1%[38.3 µM] | ?
COc1ccc(C)cc1S(=O)(=O)Nc1ccc(F)c(Cl)c1 | . | -12 | 8% | ? | 2% | 28µM*
COc1ccc2c3c([nH]c2c1)[C@H]1C[C@@H]2[C@@H](C[C@@H](O)[C@H](OC)[C@H]2C(=O)O)CN1CC3 | -7%[11.4 µM] | . | -2%[11.4 µM] | . | 3% | -8%
Cc1ccc(C(=O)CSc2nc3cc(S(=O)(=O)N4CCOCC4)ccc3o2)cc1 | -9% | 11 | -4% | 11 | 8%[38.3 µM] | 25µM*
CC(CCN(C)C)OC(=O)c1ccc(C(C)c2ccccc2)o1 (centres undefined) | 27% | 11 | 3% | -107* | 23%[38.3 µM] | -6%
CCOC(=O)c1c(C)[nH]c(=S)c(C#N)c1-c1ccc(Cl)cc1 | . | . | -10% | -108* | -3% | -16%
O=C(O)c1ccc(N/N=C/c2ccc(OC(=O)c3ccccc3Cl)cc2)cc1 | . | . | 1% | ? | 8% | 25µM*
Cn1c(=O)c(C(=O)COC(=O)c2cc(C(F)(F)F)nc3c(C(F)(F)F)cccc23)c(N)n(Cc2ccccc2)c1=O | 1% | . | 1% | . | -4% | -10%
O/N=C\c1ccccc1Oc1ccc(F)cc1 | . | . | . | . | -6% | .
COc1cc(NC(=O)c2cc3nc(-c4ccc(C)cc4)cc(C(F)(F)F)n3n2)cc(OC)c1OC | . | -6 | . | . | . | .
Brc1ccccc1-c1nnc(CSc2nnnn2-c2ccccc2)o1 | -22% | -6 | 0% | 35 | 39%[38.3 µM] | 16µM*
O=c1[nH]c(=O)n([C@@H]2C[C@H](O)[C@H](CO)O2)cc1C(F)(F)F | 5%[25.6 µM] | 2[20.6 µM] | -6%[25.6 µM] | . | 5% | -8%
O=C(c1cc(O)c(O)c([N+](=O)[O-])c1)c1ccccc1F | -27% | -5 | -30% | . | 5% | 14µM*
CCC/C=C(\CCC)C(NS(=O)(=O)CC12CCC(CC1=O)C2(C)C)c1ccc(C(=O)OC)cc1 (centres undefined) | 7% | . | -1% | . | 12% | 22µM*
CCc1ccc(NC(=O)C(CC)n2nnc(C(=O)OC)c2C(=O)OC)cc1 (centres undefined) | . | 1 | . | . | . | .
Fc1ccc(CSc2nc3ccccc3[nH]2)c2ccccc12 | 47% | 6 | -4% | -8 | 16%[38.3 µM] | ?

Assay outcomes from PubChem BioAssay.
